# Source: PubChem
# Rows were chosen to be rich in hits. Some 19% of all compounds tested hit in one or more screens of this group.
# SW480 rerep = inducers of DNA re-replication in SW480 colon cancer cells; SW480 DNA re-replication, Hoechst DNA content imaging, 48 h; Potency, µM (titrated, usually from 46.1 µM), without a hit: top-dose re-replication activation, actives largely listed as activators; 340,000 compounds, 1.8% hits; AID 624297; further: potency means the concentration at half of the fitted maximal effect; % of control where 0% means no effect; nearly all actives have a fitted effect of over 55% in size
#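 250 cells/well; 23 nL cpd via pin tool; 48 hr, 37 C, 5% CO2; Hoechst 40 min; imager read of total nuclear intensity, ex 405/em 500-530 nm.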
# TDP1 cell CPT = growth inhibition of DT40 Tdp1-/-;hTDP1 cells with camptothecin (screen for TDP1 inhibitors); 420,000 compounds, 12% hits; chicken DT40 Tdp1-/-;hTDP1 cells + 20 nM CPT, ATP luminescence, 48 h; Potency, µM (titrated, usually from 46.2 µM), for the others: at the top dose activity change, negative = growth inhibition, hits mostly inhibitors; further: potency means the concentration at half of the fitted maximal effect; on the % scale 0 is the no-effect control and ±100 the full control effect; nearly all actives have a fitted effect of over 55% in size
#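 Chicken DT40 Tdp1-/- cells stably complemented with human TDP1 were seeded at 400 cells/well in medium containing 20 nM camptothecin, exposed to pin-transferred compounds, and grown at 37 °C for at least 48 hr. Viability was read as ATP luminescence.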
# MCF10A rereplic = inducers of DNA re-replication in MCF 10A breast cells | Potency, µM (highest dose often 46.1 µM), inactives show at the top dose activity, positive = re-replication, usual class: activators | 350,000 compounds, 2.9% hits | AID 624296 | MCF 10A DNA re-replication, Hoechst nuclear intensity, 48 h; further: potency means the concentration at half of the fitted maximal effect; % of control where 0% means no effect; nearly all actives have a fitted effect of over 50% in size
# DT40 TDP1 no CPT = qHTS for Inhibitors of human tyrosyl-DNA phosphodiesterase 1 (TDP1): qHTS in cells in absence of CPT. Potency, µM (top dose mostly 46.2 µM), for inactives: at the highest dose activity change, negative = growth inhibition, usual class: inhibitors. DT40 Tdp1-/- hTDP1 cells, no CPT, ATP luminescence, 48 h. 420,000 compounds, 15% hits; further: potency means the concentration at half of the fitted maximal effect; on the % scale 0 is the no-effect control and ±100 the full control effect; nearly all actives have a fitted effect of over 55% in size
#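 A cellular qHTS used chicken DT40 cells lacking endogenous Tdp1 but carrying stably transfected human TDP1. Compounds were applied without camptothecin, and cell growth kinetics were judged by ATP-dependent luminescence after ≥48 hr.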
# Chronic BCR inh = chronic active BCR signaling inhibition; ABC-DLBCL IkBa-CBG/CBR reporter, luminescence ratio, 4 h; Potency, µM (series often up to 46.1 µM), without a hit: at the highest dose activity change, negative = inhibition, actives largely listed as inhibitors; 340,000 compounds, 0.05% hits; AID 493014; active means well fitted inhibition curve with a large enough effect in the signal ratio, with a control signal flat, not every such curve was filed as active; inconclusive means small, poorly fitted or top-dose-only effect, or effect the other way, or a change in a side signal; the % refers to the signal ratio;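 further: potency means the concentration at half of the fitted maximal effect; plate controls were basal doxycycline-induced cells for no effect and cells given 10 µM MG132 for full effect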
#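 Cell line TMD8 (human ABC DLBCL), stably expressing tet-inducible CBG68-IkBa fusion and CBR; IMDM/0.5% FBS; cpd up to 46 uM; dox induction, 4 h, 37C/5% CO2; dual luminescence; green/red ratio; MG132 control.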
# IL-1B inflam inh = inhibitors of inflammasome signaling (IL-1 beta secretion); 360,000 compounds, 4.7% hits; activity change, % at 57.5 µM; THP-1 LPS/ATP IL-1B secretion, AlphaLISA, 16 h; active compounds read low; in the data active means activity change below about -50%; inconclusive means mostly about -30% to -49%; further: on the % scale 0 is the no-effect control and ±100 the full control effect
#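 THP-1 cells pretreated 1 hr with compounds (up to 57.5 uM final), then stimulated with LPS (250 ng/mL final) plus ATP (1.25 mM final); secreted IL-1B measured by AlphaLISA after 16 hr, decreased signal indicating inhibition.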
# * hit, by the source's call; i = inactive; ? = inconclusive; . = no result given. Unless noted, the call rests on the fitted dose curve; in most records, active means well fitted curve in the direction sought with a large enough effect; inconclusive means small, poorly fitted or top-dose-only effect, or another doubt; inactive means no such curve, though single readings can be large; an effect the other way counts as inactive or inconclusive.
SMILES,SW480 rerep,TDP1 cell CPT,MCF10A rereplic,DT40 TDP1 no CPT,Chronic BCR inh,IL-1B inflam inh
COc1cccc(S(=O)(=O)N(C)C[C@H]2OCc3cnnn3CCCC(=O)N([C@H](C)CO)C[C@H]2C)c1,.,-7%,.,-10%,.,-20
Cc1ccc(S(=O)(=O)c2nc(-c3ccccc3)oc2N2CCCC2)cc1,-17%,-18%,0%,16%,3%,25
COC(=O)c1[nH]nc(C(=O)OC(C)(C)C)c1-c1ccccc1,?,16µM*,8%,13µM*,-9%,44
Oc1ccccc1-c1cc(-c2ccco2)[nH]n1,3%,-11%,?,-26%,?,7
COCCNC(=O)C1(C)CCCN(C(=O)c2cc(F)cc(F)c2)C1 (configuration not stated),.,4%,.,17%,.,14
COC(=O)c1c(C)n(-c2ccccc2)c2ccc(O)cc12,?,?,?,?,2%,23
COc1ccc(-c2nn(-c3ccccc3)cc2/C=C/C(=O)N2CCOCC2)cc1OC,-1%,?,-13%,?,?,?
COc1ccc(-n2nc(C(=O)c3cccs3)cc(-c3nc4ccccc4[nH]3)c2=N)cc1,?,5.8µM*,7%,5.8µM*,2%,?
COc1cc(NC(=O)c2ccccc2F)ccc1NC(=O)c1cc2ccccc2o1,?,?,2.3µM*,-29%,3%,-26
COc1cccc(CN(C(=O)/C=C/c2ccc(Cl)cc2)C2CCS(=O)(=O)C2)c1 (configuration not stated),13%,?,-38%,?,?,-58*
Cc1ccc(C(C)C)c(OCC(O)CN2CCc3ccccc3C2)c1 (configuration not stated),?,?,?,?,?,-101*
CCCCCCSc1nc2c(c(=O)[nH]c(=O)n2C)n1C,-9%,?,2%,21µM*,?,0
O=C(CCc1nc2ccccc2c(=O)[nH]1)NCCN1C(=O)S/C(=C\c2ccccc2Cl)C1=O,16%,?,12%,?,7%,-13
CN(C)CCCN(C(=O)CCc1ccccc1)c1nc2ccc(Br)cc2s1,0%,?,?,23µM*,14%,-102*
COc1cc(C)c(CN2CCc3nnc(C(C)NC(=O)c4cc(F)ccc4F)n3CC2)cc1C (configuration not stated),.,0%,.,-2%,.,.
O=C(Oc1c(CN2CCOCC2)cc(Cl)c2cccnc12)c1ccccc1Cl,17%,2.3µM*,?,2.9µM*,?,-91*
CC(C)C(N)c1csc(Nc2ccc(C(=O)c3ccccc3)cc2)n1 (configuration not stated),.,?,.,?,.,-60*
Cc1ccc(O)c(C2=NCCNC(C(F)(F)F)=C2)c1,-14%,-2%,2%,-16%,13%,-12
COc1ccc(S(=O)(=O)N(C)C)cc1NC(=O)Cc1ccc(S(=O)(=O)N2CCOCC2)s1,-1%,13µM*,1%,?,1%,-6
O=C(CCc1ccccc1)NCc1nc2cccnc2n1Cc1ccc(F)cc1,.,-24%,.,?,.,.
CCCc1cc(=O)[nH]c(SCC(=O)N2CCCCCC2)n1,-3%,-6%,-1%,17%,2%,44
Cc1ccc(Cl)c(OCCN2CCc3ccccc3C2)c1,-2%,?,12%,23µM*,-3%,-11
NC(=O)c1ncn([C@@H]2O[C@H](CNCc3ccc(-c4cc(C(F)(F)F)ccc4Cl)o3)[C@@H](O)[C@H]2O)n1,1%,6%,-6%,-16%,.,-12
CCCC(=O)NC1CCc2cc(OC)c(OC)c(OC)c2-c2ccc(OC)c(=O)cc21 (configuration not stated),0.0046µM*,0.016µM*,?,0.016µM*,.,62
N#Cc1c2ccc(O)cc2n2ccccc12,?,?,?,8.2µM*,?,-52*
SMILES,SW480 rerep,TDP1 cell CPT,MCF10A rereplic,DT40 TDP1 no CPT,Chronic BCR inh,IL-1B inflam inh
COc1ccc(CNC(=O)Cc2c(C(=O)O)c(C)cn2C)cc1,.,0%,.,3%,3%,.
O=C(NCc1ccc(Br)cc1)OC1CC2CC1[C@H]1CCCCN1C2=O (some centres not stated),.,-13%,.,-28%,.,1
C[C@H](CO)N1C[C@H](C)[C@@H](CN(C)C(=O)Nc2ccc3c(c2)OCO3)Oc2c(NS(=O)(=O)c3ccc(F)cc3)cccc2C1=O,0%,0%,-2%,-13%,-1%,15
CCN(CCO)c1nc(N2CCCCC2)c2cnn(C)c2n1,-17%,-23%,5%,?,-12%,14
Cc1ccc(OCCN2CCN(c3nc(NCc4ccco4)c4ccccc4n3)CC2)cc1,?,?,15µM*,15µM*,-3%,-60*
CCCCCCCCC(=O)c1c(OC)oc(C=O)cc1=O,.,-108%,.,?,.,?
CCOC(=O)CN1C(=O)C(O)(C2CCc3ccccc3C2=O)c2ccccc21 (configuration not stated),-5%,?,1%,?,1%,25
CCCC[C@H](CN[C@@H](CNC)[C@H](C)CC)NCCC12CCC(CC1)C2,10%,2.6µM*,?,3.7µM*,?,-68*
CCC(=O)N1CCCC(C(=O)Nc2ccc3cn[nH]c3c2)CC1 (configuration not stated),.,1%,.,-1%,.,37
Cc1cc(C)cc(-n2ncc3c2CCCC3NC(=O)c2csnn2)c1 (configuration not stated),-2%,-15%,0%,-1%,-5%,-26
CN(C)S(=O)(=O)Nc1ccc(Cc2ccncc2)cc1,.,-13%,.,-28%,.,11
COc1ccc(-c2cc(C(=O)Nc3cccc(S(=O)(=O)NCc4ccco4)c3)c3ccccc3n2)cc1OC,?,10µM*,12µM*,6.5µM*,0%,?
O=C(N/N=C/c1cc2ccccc2nc1Cl)[C@H]1C[C@@H]1c1ccccc1,-6%,21µM*,?,16µM*,1%,0
